This is an account of results in PubChem BioAssay (Tox21).

Active and inactive are the calls of the source. The call rests on the fitted dose curve; in most records, active means well fitted curve in the direction sought with a large enough effect in the repeat runs; inconclusive means weak or mixed curves; inactive means flat fitted curve, though single readings scatter.
On the % scale 0 is the no-effect control and ±100 the full control effect.

One assay can be described thus: qHTS assay to test for compound auto fluorescence at 535 nm (green) in HEK293 cells (AID 720680). To be noted: green autofluorescence 485/535 nm; series mostly up to 91.3 µM; fluorescence, % of fluorescein: at the top concentration. A general note: Quantitative high-throughput screening tests each substance at several concentrations.
`O=C(Nc1ccc(F)cc1F)c1cccnc1Oc1cccc(C(F)(F)F)c1`: the “fluorescence, % of fluorescein” value is 0.0167% [at 95.7 µM] (inactive).

As to `CC(C)=CC1C(C(=O)OC(C#N)c2cccc(Oc3ccccc3)c2)C1(C)C` (stereo not given), the “fluorescence, % of fluorescein” value was 0.193% (inactive).

Consider `CC1(C)C(C=C(Cl)Cl)C1C(=O)OC(C#N)c1ccc(F)c(Oc2ccccc2)c1` (stereo not given), for which the “fluorescence, % of fluorescein” value was -0.162% (inactive).

In the case of `C#CC1(O)CCCCC1`, the “fluorescence, % of fluorescein” value was 0.0573% (inactive).

For the compound `C=Cc1cccc(CCl)c1`, the “fluorescence, % of fluorescein” value was 0.0694% [at 203 µM] (inactive).

As to `CCC(C)c1cccc(C(C)CC)c1O` (stereo not given), the “fluorescence, % of fluorescein” value is 0.0669% (inactive).

On to `C[C@H]1[C@H](c2ccc(Cl)cc2)SC(=O)N1C(=O)NC1CCCCC1`, for which the “fluorescence, % of fluorescein” value was 0.138% (inactive).

For the compound `N#Cc1ccc(N(CC(N)=O)CC(F)(F)F)cc1C(F)(F)F`, the “fluorescence, % of fluorescein” value is -0.0332% (inactive).

On to `O=C(Cl)c1ccccc1F`, for which the “fluorescence, % of fluorescein” value was 0.0166% (inactive).

Turning to `CCOC(=O)Cc1ccccc1`, the “fluorescence, % of fluorescein” value is 0.154% (inactive).

Take `Brc1cccc(-c2ccccc2)c1`: the “fluorescence, % of fluorescein” value is -0.0185% (inactive).

Regarding `CC(C)Br`, the “fluorescence, % of fluorescein” value is 0.0302% (inactive).

`c1csc(-c2ccc(-c3cccs3)s2)c1`: the “fluorescence, % of fluorescein” value is -0.182% (inactive).

Turning to `CC(=O)C(Cl)C(=O)N(C)C` (stereo not given), the “fluorescence, % of fluorescein” value is -0.016% (inactive).

Consider `ClC(Cl)C(Cl)(Cl)Cl`, for which the “fluorescence, % of fluorescein” value was -0.196% (inactive).

Turning to `CC(C)C(Br)C(=O)NC(N)=O` (stereo not given), the “fluorescence, % of fluorescein” value is -0.0197% [at 46 µM] (inactive).

Another assay can be described thus: qHTS assay to test for compound auto fluorescence at 460 nm (blue) in HEK293 cell free culture (AID 720681). Further: potency means the concentration at half of the fitted maximal effect. The note with it: cell-free medium, autofluorescence 405/460 nm (blue); series mostly up to 91.3 µM; fluorescence, % of fluorescent control: at the top concentration. The gist of the method: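 Test compounds were pinned into cell-free culture medium (DMEM with 10% FBS) and fluorescence was read directly at Ex/Em 405/460 nm. Signals were expressed as fluorescence equivalents of triamterene, with DMSO vehicle as control.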
As to `Cc1c([N+](=O)[O-])c(C)c([N+](=O)[O-])c(C(C)(C)C)c1[N+](=O)[O-]`, the “fluorescence, % of fluorescent control” value was 0.0509% (inactive).

In the case of `N#CC(C#N)=NNc1cccc(Cl)c1`, the “fluorescence, % of fluorescent control” value was -0.744% (inactive).

Consider `Brc1ccc(Oc2ccc(Br)cc2Br)c(Br)c1`, for which the “fluorescence, % of fluorescent control” value was -0.104% (inactive).

For `CCOP(=O)(Sc1ccccc1)Sc1ccccc1`, the “fluorescence, % of fluorescent control” value was -0.262% (inactive).

For the compound `c1ccc2c(c1)cc1ccc3cccc4ccc2c1c34`, the “fluorescence, % of fluorescent control” value was 0.0733% [at 95.7 µM] (inactive).

On to `Oc1cc(Cl)cc(Cl)c1`, for which the “fluorescence, % of fluorescent control” value was -0.223% (inactive).

Turning to `CC(=O)[O-].CC(=O)[O-].CC(=O)[O-].[Cr+3]`, the “fluorescence, % of fluorescent control” value is -0.261% (inactive).

Turning to `Cc1cc2c3c(c1)C(c1ccccc1)=N[C@@H](NC(=O)c1ccncc1)C(=O)N3CC2`, the “fluorescence, % of fluorescent control” value was -0.0377% (inactive).

`COc1ccc2[nH]cc(CCN(C(C)C)C(C)C)c2c1`: the “fluorescence, % of fluorescent control” value was -0.0848% [at 95.7 µM] (inactive).

Consider `O=C1C2(Cl)C3(Cl)C4(Cl)C(Cl)(Cl)C5(Cl)C3(Cl)C1(Cl)C5(Cl)C24Cl` (stereo not given), for which the Potency entry was “inactive”.

For the compound `CC(C)N(C(=O)CCl)c1ccccc1`, the Potency result was “inactive”.

Regarding `CCNc1nc(NC(C)C(C)C)nc(SC)n1` (stereo not given), the “fluorescence, % of fluorescent control” value is -0.182% (inactive).

With `CCCN`, the “fluorescence, % of fluorescent control” value was 0.127% (inactive).

Turning to `CC(=O)[O-].CC(=O)[O-].CC(=O)[O-].[Sb+3]`, the fluorescence, % of fluorescent control was -0.0273% [at 3.72 µM] (inactive).

As to `Nc1cc(Cl)ccc1Cl`, the “fluorescence, % of fluorescent control” value was 0.0853% (inactive).

For `CN1CCc2cc3c(cc2C1O)OCO3` (stereo not given), the Potency was 39.8 µM (active).

On to `NC1CCC(CC2CCC(N)CC2)CC1` (stereo not given), for which the “fluorescence, % of fluorescent control” value is 0.106% (inactive).

`COP(=O)(OC)O/C(=C\Cl)c1cc(Cl)c(Cl)cc1Cl`: the “fluorescence, % of fluorescent control” value was -0.062% (inactive).

As for `CCCC[N+]1(C)CCCC1` (tested in a mixture with another compound), the “fluorescence, % of fluorescent control” value is -0.281% [at 95.7 µM] (inactive).

Take `c1ccc2nc(N3CCNCC3)ccc2c1`: the “fluorescence, % of fluorescent control” value was 0.185% [at 46 µM] (inactive).

Turning to `CCCCN(CCCC)C(=S)[S-].CCCCN(CCCC)C(=S)[S-].[Ni+2]`, the “fluorescence, % of fluorescent control” value is 0.0072% [at 46 µM] (inactive).

For the compound `O=C(Nc1ccc(F)cc1F)c1cccnc1Oc1cccc(C(F)(F)F)c1`, the “fluorescence, % of fluorescent control” value was -0.0224% [at 95.7 µM] (inactive).

As to `CC(C)=CC1C(C(=O)OC(C#N)c2cccc(Oc3ccccc3)c2)C1(C)C` (stereo not given), the “fluorescence, % of fluorescent control” value was -0.0502% (inactive).

Turning to `CC1(C)C(C=C(Cl)Cl)C1C(=O)OC(C#N)c1ccc(F)c(Oc2ccccc2)c1` (stereo not given), the “fluorescence, % of fluorescent control” value is -0.428% (inactive).

`C#CC1(O)CCCCC1`: the “fluorescence, % of fluorescent control” value is -0.0399% (inactive).

For the compound `C=Cc1cccc(CCl)c1`, the “fluorescence, % of fluorescent control” value is 0.0968% [at 203 µM] (inactive).

Turning to `CCC(C)c1cccc(C(C)CC)c1O` (stereo not given), the “fluorescence, % of fluorescent control” value was -0.0908% (inactive).

As for `C[C@H]1[C@H](c2ccc(Cl)cc2)SC(=O)N1C(=O)NC1CCCCC1`, the “fluorescence, % of fluorescent control” value was 0.0435% (inactive).

Consider `N#Cc1ccc(N(CC(N)=O)CC(F)(F)F)cc1C(F)(F)F`, for which the “fluorescence, % of fluorescent control” value was -0.082% (inactive).

As to `O=C(Cl)c1ccccc1F`, the “fluorescence, % of fluorescent control” value was 0.0287% (inactive).

Turning to `CCOC(=O)Cc1ccccc1`, the “fluorescence, % of fluorescent control” value was -0.0651% (inactive).

`Brc1cccc(-c2ccccc2)c1`: the “fluorescence, % of fluorescent control” value was -0.0346% (inactive).

For `CC(C)Br`, the “fluorescence, % of fluorescent control” value was -0.0927% (inactive).

For `c1csc(-c2ccc(-c3cccs3)s2)c1`, the “fluorescence, % of fluorescent control” value was 3.93% (inactive).

Take `CC(=O)C(Cl)C(=O)N(C)C` (stereo not given): the “fluorescence, % of fluorescent control” value was 0.168% (inactive).

Take `ClC(Cl)C(Cl)(Cl)Cl`: the “fluorescence, % of fluorescent control” value was -0.0469% (inactive).

Regarding `CC(C)C(Br)C(=O)NC(N)=O` (stereo not given), the “fluorescence, % of fluorescent control” value was -0.0817% [at 46 µM] (inactive).

The next assay can be described thus: qHTS assay to test for compound auto fluorescence at 535 nm (green) in HEK293 cell free culture (AID 720682). To be noted: cell-free medium, green autofluorescence 485/535 nm, active compounds read high; series mostly up to 91.3 µM; activity change: at the top concentration. In short, it runs like this: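 Steps: dispense DMEM/10% FBS into empty wells; pin in compound or DMSO; measure fluorescence at 485/535 nm. Values are fluorescein equivalents.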
Turning to `Cc1c([N+](=O)[O-])c(C)c([N+](=O)[O-])c(C(C)(C)C)c1[N+](=O)[O-]`, the “activity change” value is 0.183% (inactive).

`N#CC(C#N)=NNc1cccc(Cl)c1`: the “activity change” value was -0.0748% (inactive).

For the compound `Brc1ccc(Oc2ccc(Br)cc2Br)c(Br)c1`, the “activity change” value was -0.0026% (inactive).

On to `CCOP(=O)(Sc1ccccc1)Sc1ccccc1`, for which the “activity change” value is -0.0775% (inactive).

As for `c1ccc2c(c1)cc1ccc3cccc4ccc2c1c34`, the “activity change” value is -0.0031% [at 95.7 µM] (inactive).

`Oc1cc(Cl)cc(Cl)c1`: the “activity change” value is -0.0533% (inactive).

Turning to `CC(=O)[O-].CC(=O)[O-].CC(=O)[O-].[Cr+3]`, the “activity change” value is -0.0306% (inactive).

Regarding `Cc1cc2c3c(c1)C(c1ccccc1)=N[C@@H](NC(=O)c1ccncc1)C(=O)N3CC2`, the “activity change” value is 0.113% (inactive).

With `COc1ccc2[nH]cc(CCN(C(C)C)C(C)C)c2c1`, the “activity change” value is -0.1% [at 95.7 µM] (inactive).

Turning to `O=C1C2(Cl)C3(Cl)C4(Cl)C(Cl)(Cl)C5(Cl)C3(Cl)C1(Cl)C5(Cl)C24Cl` (stereo not given), the compound was called inactive.

On to `CC(C)N(C(=O)CCl)c1ccccc1`, for which the result was inactive.

Take `CCNc1nc(NC(C)C(C)C)nc(SC)n1` (stereo not given): the “activity change” value is -0.0294% (inactive).

Take `CCCN`: the “activity change” value is -0.0583% (inactive).

For the compound `CC(=O)[O-].CC(=O)[O-].CC(=O)[O-].[Sb+3]`, the activity change is -0.0203% [at 3.72 µM] (inactive).

As to `Nc1cc(Cl)ccc1Cl`, the “activity change” value is 0.0088% (inactive).

With `CN1CCc2cc3c(cc2C1O)OCO3` (stereo not given), the “activity change” value was 0.0137% (inactive).

As for `NC1CCC(CC2CCC(N)CC2)CC1` (stereo not given), the “activity change” value was -0.0505% (inactive).

On to `COP(=O)(OC)O/C(=C\Cl)c1cc(Cl)c(Cl)cc1Cl`, for which the “activity change” value was 0.0524% (inactive).

`CCCC[N+]1(C)CCCC1` (tested in a mixture with another compound): the “activity change” value is 0.0621% [at 95.7 µM] (inactive).

Turning to `c1ccc2nc(N3CCNCC3)ccc2c1`, the “activity change” value is -0.15% [at 46 µM] (inactive).

For the compound `CCCCN(CCCC)C(=S)[S-].CCCCN(CCCC)C(=S)[S-].[Ni+2]`, the “activity change” value is 0.0747% [at 46 µM] (inactive).

For `O=C(Nc1ccc(F)cc1F)c1cccnc1Oc1cccc(C(F)(F)F)c1`, the “activity change” value is 0.105% [at 95.7 µM] (inactive).

On to `CC(C)=CC1C(C(=O)OC(C#N)c2cccc(Oc3ccccc3)c2)C1(C)C` (stereo not given), for which the “activity change” value was 0.119% (inactive).

On to `CC1(C)C(C=C(Cl)Cl)C1C(=O)OC(C#N)c1ccc(F)c(Oc2ccccc2)c1` (stereo not given), for which the “activity change” value is -0.188% (inactive).

As for `C#CC1(O)CCCCC1`, the “activity change” value was -0.0565% (inactive).

For `C=Cc1cccc(CCl)c1`, the “activity change” value is 0.0281% [at 203 µM] (inactive).

Regarding `CCC(C)c1cccc(C(C)CC)c1O` (stereo not given), the “activity change” value is -0.0569% (inactive).

As for `C[C@H]1[C@H](c2ccc(Cl)cc2)SC(=O)N1C(=O)NC1CCCCC1`, the “activity change” value is -0.0248% (inactive).

In the case of `N#Cc1ccc(N(CC(N)=O)CC(F)(F)F)cc1C(F)(F)F`, the “activity change” value was 0.005% (inactive).

As to `O=C(Cl)c1ccccc1F`, the “activity change” value was 0.0196% (inactive).

For the compound `CCOC(=O)Cc1ccccc1`, the “activity change” value was 0.0763% (inactive).

In the case of `Brc1cccc(-c2ccccc2)c1`, the “activity change” value is 0.0549% (inactive).

For `CC(C)Br`, the “activity change” value was 0.0701% (inactive).

Consider `c1csc(-c2ccc(-c3cccs3)s2)c1`, for which the “activity change” value is -0.243% (inactive).

Consider `CC(=O)C(Cl)C(=O)N(C)C` (stereo not given), for which the “activity change” value was 0.0171% (inactive).

Take `ClC(Cl)C(Cl)(Cl)Cl`: the “activity change” value is 0.071% (inactive).

For the compound `CC(C)C(Br)C(=O)NC(N)=O` (stereo not given), the “activity change” value is 0.0059% [at 46 µM] (inactive).
